Molecules are shown by their SMILES. Records with an inconclusive call do not appear. Activity calls are given as the source filed them. Unless noted, the rule behind the calls is not given here.

Test [1] is described as follows: stimulators of insulin release from INS-1E, primary screen, cell-based, 5 mM glucose, NPC library (AID 1117329;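 active = compound raises insulin release from rat beta cells at 5 mM glucose, no numeric limit stated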). Conditions: rat INS-1E insulin secretion, at 10 µM, stronger effect = higher value.
Test [2] in a line: growth inhibition of GSK3B-pretreated HCT116 cells – cell-based, CellTiter-Glo, 0.2 to 20 µM (AID 1117336;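 active = compounds lowering colon cancer cell viability after pretreatment blocking the GSK3B kinase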). Conditions: HCT116 viability after GSK3B inhibitor, at 20 µM, stronger effect = higher value. Background: In ATP-based viability assays light output follows the ATP content of the culture.
A short description of test [3]: inhibition of endothelial tube formation, primary screen, imaging, VEGF stimulated, CD31 staining, tube area, NPC library (AID 1117340;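 active = compound that reduces growth-factor-driven endothelial tube area in a mixed cell culture, no cutoff stated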). Conditions: VEGF-stimulated ADSC/ECFC co-culture, at 10 µM, stronger effect = higher value.
A short description of test [4]: glucagon-like peptide 1 release enhancers, primary assay, NCI-H716 cell line, NPC library (AID 1117341;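 active = compound raises GLP1 secretion from the human gut endocrine cells, with no numeric limit stated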). Conditions: NCI-H716 cells, at 10 µM, stronger effect = higher value.
Test [5] is described as follows: HCT116 colon cancer cell growth inhibition, primary screen, CellTiter-Glo luminescence, NPC library (AID 1117342;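 active = compounds that lower survival of HCT116 colon cancer cells in the luminescence readout, no numeric limit stated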). Conditions: at 20 µM (top of the series).
Test [6] is described as follows: CellTiter-Glo luminescent readout of SW480 viability loss, NPC library primary (AID 1117343;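 active = compounds that lower viability of the colon cancer cells in the luminescence readout, with no numeric limit stated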). Conditions: CellTiter-Glo luminescence; at 20 µM (top of the series).
The nature of test [7]: decreased DLD-1 cellular survival, CellTiter-Glo luminescent readout, NPC compound collection, primary HTS (AID 1117346;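 active = compounds that lower survival of DLD-1 colon cancer cells in the luminescence readout, no cutoff given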). Conditions: DLD-1 viability, CellTiter-Glo luminescence; at 20 µM (top of the series).
The nature of test [8]: modulation of C. elegans fzo-1 (AID 1259413).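 Note: fzo-1 mutant C. elegans worms in liquid wells.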 Conditions: C. elegans fzo-1 modulator screen, mean read-out; stronger effect = higher value.
The nature of test [9]: differential killing of epithelial or mesenchymal cells, primary screen, imaging, PC-3E GFP, TEM4-18 mCherry, co-culture (AID 1345086;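 active = compounds killing one labelled cell type while sparing the other, by normalised counts and ratio limits, not self-fluorescent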;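 for all read-outs here: cells exposed to compound for 72 h before imaging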;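 for red/green cell ratio (normalised): normalised mesenchymal count divided by normalised epithelial count so high means epithelial killing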). Conditions: imaging cell counts, at 1 µM; for red/green cell ratio (normalised): actives lie on both sides, counts scaled to control wells, 1 = unselective.
Test [10] concerns Aerobactin synthetase IucA (Klebsiella pneumoniae). Kind of test: IucA aerobactin synthetase inhibitors, biochemical, Tocris library, absorbance (AID 1345561).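 Note: 100% = enzyme without compound and 0% = no enzyme.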 Conditions: purified IucA enzyme assay, absorbance (OD) read-out; stronger effect = lower value;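 tested at 8 µM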.
The nature of test [11]: growth inhibition of DIPG glioma cells, dose response, cell-based, SU-DIPG-XVII, MIPE5.0, CellTiter-Glo, qHTS (AID 1347060; cut-off not given, nearly all actives have AC50 up to about 26 µM;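 for AC50: cells exposed to compound for 48 hours before viability readout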). Conditions: SU-DIPG-XVII viability, CellTiter-Glo ATP luminescence.
Test [12] in a line: growth inhibition of DIPG glioma cells, dose response, cell-based, SU-DIPG-IV, MIPE4.0, CellTiter-Glo, qHTS (AID 1347063; cut-off not given, nearly all actives have AC50 up to about 30 µM;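 note: compound exposure lasted 48 hours before the viability readout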). Conditions: SU-DIPG-IV viability, CellTiter-Glo ATP luminescence.
Test [13] is described as follows: growth inhibition of DIPG glioma cells, dose response, cell-based, SU-DIPG-XIII, MIPE4.0, CellTiter-Glo, qHTS (AID 1347061; cut-off not given, nearly all actives have AC50 up to about 37 µM;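 note: cells exposed to compound for 48 hours before readout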). Conditions: SU-DIPG-XIII viability, CellTiter-Glo ATP luminescence.
Test [14] in a line: growth inhibition of DIPG glioma cells, dose response, cell-based, JHH-DIPG-1, MIPE4.0, CellTiter-Glo, qHTS (AID 1347062; cut-off not given, nearly all actives have AC50 up to about 27 µM). Conditions: JHH-DIPG-1 viability, CellTiter-Glo ATP luminescence.
Test [15] can be described thus: growth inhibition of DIPG glioma cells, dose response, cell-based, SU-DIPG-XIII, MIPE5.0, CellTiter-Glo, qHTS (AID 1347064; cut-off not given, nearly all actives have AC50 up to about 23 µM). Conditions: SU-DIPG-XIII viability, CellTiter-Glo ATP luminescence.
The mark [16] stands for this setting: measured here: epithelial PC-3E GFP cell survival.
[17] abbreviates: measured here: mesenchymal TEM4-18 mCherry cell survival.

The term remaining activity denotes the signal under treatment as a percentage of the control signal. The AC50 is the concentration giving half of the maximal activity seen. With `CCc1c2c(nc3ccc(OC(=O)N4CCC(N5CCCCC5)CC4)cc13)-c1cc3c(c(=O)n1C2)COC(=O)[C@]3(O)CC`, the insulin secretion stimulation in [1] is -1.1% (inactive). Moreover, the viability decrease in [2] was 67.4% (active). In [3], the tube area decrease was 97.9% (active). Also, the GLP1 secretion stimulation in [4] was 24% (active). Further, the inhibition of viability in [5] was 50.8% (active). In addition, the viability decrease (inhibition) in test [6] is 21.7% (inactive); in [7] it was 8.7% (inactive). Further, the mean signal in test [8] is 270 (inactive). The red/green cell ratio (normalised) in [9] was 1.07 (inactive). Further, the normalised cell number in test [9] (setting [16]) is 0.32; in [9] (setting [17]) it was 0.34. For the same molecule, the remaining activity in [10] is 108% (inactive). Moreover, the AC50 in test [11] is 0.263 µM (active); in test [12] it was 4.69 µM (active).
In the case of `CCC1=C(C)CN(C(=O)NCCc2ccc(S(=O)(=O)NC(=O)NC3CCC(C)CC3)cc2)C1=O` (centres undefined), in test [1], the insulin secretion stimulation is 29.4% (active). The viability decrease in test [2] is 34.1% (inactive). In addition, the tube area decrease in test [3] is -7.2% (inactive). For the same molecule, the GLP1 secretion stimulation in test [4] is 2.3% (inactive). In addition, the inhibition of viability in [5] was 2.4% (inactive). The viability decrease (inhibition) was 17.1% (inactive) in [6] and 7.8% (inactive) in test [7]. Moreover, the mean signal in [8] is 255 (inactive). Besides, the red/green cell ratio (normalised) in [9] was 0.86 (inactive). Moreover, the figures for the normalised cell number in test [9] (setting [16]) and in test [9] (setting [17]) were 1.22 and 1.05, respectively. In [10], the remaining activity is 90.7% (inactive). Besides, the outcome in test [11], in test [13], in test [14], in [12] and in test [15] was inactive.
Take `COc1ccccc1N1CCN(CC(O)COc2cccc3ccccc23)CC1` (centres undefined): in test [1], the insulin secretion stimulation was 0.4% (inactive). In addition, the viability decrease in test [2] was 0.8% (inactive). Also, in test [3], the tube area decrease is 35.4% (inactive). For the same molecule, the GLP1 secretion stimulation in [4] is 10% (inactive). In addition, in [5], the inhibition of viability was 64.7% (active). Besides, the results for the viability decrease (inhibition) in [6] and in test [7] were 92.1% (active) and 59.3% (active), respectively. Also, the mean signal in [8] is 202 (inactive). In addition, the red/green cell ratio (normalised) in [9] is 0.7 (inactive). Further, the normalised cell number came to 1.13 in [9] (setting [16]) and 0.8 in [9] (setting [17]). Further, the remaining activity in [10] is 100% (inactive). The result in test [13] and in test [14] was inactive.
Consider `Cn1nnc2c(C(N)=O)ncn2c1=O`, for which, in test [1], the insulin secretion stimulation is 6.3% (inactive). Further, in [2], the viability decrease was -10.2% (inactive). The tube area decrease in test [3] is 26.7% (inactive). For the same molecule, the GLP1 secretion stimulation in test [4] is -2.4% (inactive). Besides, the inhibition of viability in test [5] was 1.9% (inactive). In addition, the viability decrease (inhibition) in [6] was -3.8% (inactive); in [7] it was -1.4% (inactive). In addition, the mean signal in test [8] is 230 (inactive). Moreover, the red/green cell ratio (normalised) in [9] is 1.08 (inactive). Also, the normalised cell number came to 1.03 in test [9] (setting [16]) and 1.11 in test [9] (setting [17]). For the same molecule, in test [10], the remaining activity was 102% (inactive). The molecule was classed as inactive in test [11], in [13], in [14], in test [12] and in test [15].
Take `CC1CCN(CCCC(=O)c2ccc(F)cc2)CC1`: the insulin secretion stimulation in test [1] was 8.9% (inactive). Also, the viability decrease in test [2] is 5.7% (inactive). The tube area decrease in test [3] was 10.4% (inactive). Besides, the GLP1 secretion stimulation in [4] was -0.3% (inactive). For the same molecule, in test [5], the inhibition of viability was 45.7% (inactive). Also, the values for the viability decrease (inhibition) in [6] and in test [7] were 23.2% (inactive) and 37.1% (inactive), respectively. For the same molecule, the mean signal in [8] is 246 (inactive). Further, the red/green cell ratio (normalised) in [9] was 0.9 (inactive). In addition, the values for the normalised cell number in [9] (setting [16]) and in test [9] (setting [17]) were 0.97 and 0.88, respectively. Also, the remaining activity in [10] is 103% (inactive).

The record behind these values is PubChem BioAssay.
